# HepG2 tox – kills HepG2 cells in TGF-b inhibitor counter-screen; HepG2 CAGA-GFP viability, ATP luminescence, 18 h; Potency, µM (top dose mostly 46.1 µM), for the others: at the highest dose activity change, negative = cytotoxicity, most hits filed as cytotoxic; actives 0.76% (n = 410,000); further: potency means the concentration at half of the fitted maximal effect
#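 HepG2 CAGA-GFP cells (1000/well, DMEM with 1% FBS) received compound, then TGF-beta at 500 pg/mL final, and were incubated 18 hours at 37 degrees C. Viability was read by CellTiter-Glo luminescence. Media-only wells were set as complete cell-killing and DMSO as no toxicity.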
# ATXN2 expr inh – inhibitors of ATXN2 expression; Potency, µM (doses to about 57 µM), inactives show at the highest dose activity change, negative = inhibition, most hits filed as inhibitors; HEK-293 ATXN2-luciferase reporter, luminescence, 24 h; actives 0.72% (n = 360,000); further: potency means the concentration at half of the fitted maximal effect; on the % scale 0 is the no-effect control and ±100 the full control effect; nearly all actives have a fitted effect of over 55% in size
#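 qHTS (up to 57 uM final) was run with 24 h compound exposure of reporter cells at 37 °C. Each well was multiplexed: SteadyGlo luminescence measured ATXN2-luciferase expression after a fluorogenic Gly-Phe-AFC viability readout (25 uM final).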
# IL-1B inflam inh – blocks inflammasome-driven IL-1 beta release. THP-1 LPS/ATP IL-1B secretion, AlphaLISA, 16 h; hits give low values. actives 4.7% (n = 360,000). activity change, % at 57.5 µM. AID 743279; in the data active means activity change below about -50%; inconclusive means mostly about -30% to -49%; further: on the % scale 0 is the no-effect control and ±100 the full control effect
#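 THP-1 cells pretreated 1 hr with compounds (up to 57.5 uM final), then stimulated with LPS (250 ng/mL final) plus ATP (1.25 mM final); secreted IL-1B measured by AlphaLISA after 16 hr, decreased signal indicating inhibition.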
# TGFb SMAD3 inh – TGF-b pathway inhibition | HepG2 CAGA-GFP TGF-b/SMAD3 reporter, GFP fluorescence, 18 h; TGF-beta stimulated, 500 pg/mL final | Potency, µM (titrated, usually from 46.1 µM), without a hit: top-dose activity, negative = inhibition, hits mostly inhibitors | actives 1.2% (n = 410,000) | AID 588855; further: potency means the concentration at half of the fitted maximal effect; on the % scale 0 is the no-effect control and ±100 the full control effect; nearly all actives have a fitted effect of over 65% in size
#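 Read-out: total well GFP (ex488/em500-530) summed from mean per-cell fluorescence. Cells: HEPG2 CAGA-GFP, 1% FBS DMEM, 18 h at 37 degrees C with 500 pg/mL final TGF-beta. Unstimulated wells served as the full-inhibition control; stimulated DMSO wells = 0%.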
# ATXN viability – viability counter-screen for ATXN expression inhibitors. actives 0.49% (n = 400,000). Potency, µM (titrated, usually from 56.7 µM), most hits filed as cytotoxic. S2 cells (HEK-293 line with an ATXN2-luciferase reporter) viability, CellTiter-Fluor protease fluorescence, 24 h; further: potency means the concentration at half of the fitted maximal effect; nearly all actives have a fitted effect of over 40% in size
# Numbers without * were called inactive; i = inactive; ? = inconclusive; · = no result given. Only some compounds are listed: those with a hit (about 5.7% of all), similar ones and a draw of the others. Unless noted, the call rests on the fitted dose curve; in most records, active means well fitted curve in the direction sought with a large enough effect; inconclusive means small, poorly fitted or top-dose-only effect, or another doubt; inactive means no such curve, though single readings can be large; an effect the other way counts as inactive or inconclusive.
SMILES,HepG2 tox,ATXN2 expr inh,IL-1B inflam inh,TGFb SMAD3 inh,ATXN viability
CCOc1ccc(S(=O)(=O)NCCC(=O)N2CCC(Cc3ccccc3)CC2)cc1,-17%,-9%,-50*,-20%,i
O=C(NCc1nnc(SCc2ccc(F)cc2)n1-c1ccccc1)C12CC3CC(CC(C3)C1)C2,1%,-29%,-79*,?,?
COc1ccc(Nc2cc(NCCCO)c([N+](=O)[O-])c3nonc23)cc1,0%,-27%,39,-14%,i
CCN1C(=O)C2(c3ccccc31)c1c(oc3ccc(C)cc3c1=O)C(=O)N2CCCOC(C)C (stereo unspecified),0%,9%,·,4%,i
O=C(c1nc2ccc(Cl)cn2c1CNCC[C@@H]1C[C@@H]2C=C[C@H]1C2)N1CCCCCCC1,-37%,0%,-72*,?,?
c1ccc2c(N3CCCCC3)nc(N3CCCCC3)nc2c1,-7%,-22%,4,?,i
CCN1CCOC(=O)C1CC(=O)Nc1cc(C)ccc1OC (stereo unspecified),3%,33%,·,?,i
Oc1ccc(/C=C/c2ccc3ccccc3n2)cc1,-2%,·,-16,-2%,·
O=[N+]([O-])c1ccc(C2=NN(CCO)C(=Nc3ccc(OC(F)(F)F)cc3)SC2)cc1,-67%,-20%,-63*,?,i
CC(C)C[C@@H](CN1CCC[C@@H]1CN1C(=S)NC[C@@H]1Cc1ccc(O)cc1)N1C[C@H](Cc2ccc(O)cc2)N(CCc2ccccc2)C1=S,-65%,-23%,-59*,13µM*,28µM*
c1ccc2sc(-c3cc4c(c(OC5CCOC5)c3)OCCN(Cc3cccn3-c3nccs3)C4)nc2c1 (stereo unspecified),·,·,·,·,i
O=C(/C=C/c1ccccc1)NC(=S)NNC(=O)c1cnccn1,18%,14µM*,34,-22%,?
CCOC(=O)c1c(NC(=O)c2ccc(S(=O)(=O)N3CCCC(C)C3)cc2)sc2c1CC(C)(C)NC2(C)C (stereo unspecified),13µM*,?,·,?,·
O=C(CSc1c2c(nc3cc(Cl)ccc13)CCCC2)NCCN1CCOCC1,-11%,-21%,-91*,-8%,i
Cc1c(/C=C/C(=O)c2ccc(C(C)C)cc2)cnn1C,-21%,2%,-73*,3%,i
CCc1ccc(CNc2ncc(-c3cccc(OC)c3)n2C)cc1,-40%,·,·,·,·
Clc1ncnc2scc(-c3ccccc3)c12,0%,-28%,-70*,0%,i
CCn1c(N2CCN(S(=O)(=O)c3ccc(F)cc3)CC2)nc2ccccc21,-14%,-20%,-59*,0%,i
O=C(/C(=N/N=C/c1ccc(O)c(O)c1)c1ccccc1)c1ccccc1,-96%,-33%,-76*,?,?
CCCc1ccccc1OCCNS(=O)(=O)c1cc2c(cc1C)OCC(=O)N2,-56%,-18%,-99*,?,i
C=CC[C@@H](CC(=O)N(CCO)Cc1ccccc1)C(=O)N[C@H](COC(=O)[C@@H](CC=C)Cc1ccc(F)cc1)c1ccccc1,-26%,?,?,?,22µM*
COc1ccc(CNC(=O)CNC(C)c2ccc(F)cc2)cc1 (stereo unspecified),8%,0%,?,-3%,i
COc1ccc(C(=O)Nc2ccc3c(c2)C(=O)c2ccccc2C3=O)cc1OC,-21%,8%,11,-14%,i
COc1ccc(Nc2nnc(-c3ccc(C)c(S(=O)(=O)NCCO)c3)c3ccccc23)cc1C(N)=O,4%,-4%,·,14%,i
O=C(Cc1csc(NC(=O)Nc2ccc(Cl)cc2)n1)NCc1ccccn1,-16%,22%,-11,?,i
SMILES,HepG2 tox,ATXN2 expr inh,IL-1B inflam inh,TGFb SMAD3 inh,ATXN viability
COc1ccc(C2NC(=O)NC(c3ccccc3)=C2c2nc3ccccc3s2)cc1 (stereo unspecified),-32%,-2%,?,-15%,?
c1ccc(-c2oc3ncnc(NCCN4CCOCC4)c3c2-c2ccccc2)cc1,-41%,-24%,-82*,-15%,i
CCOC(=O)c1cc(-c2ccccc2)sc1NC(=O)C(C)Sc1nnnn1C (stereo unspecified),0%,20%,-76*,6%,i
Cc1cccc(C(=O)N2CCCC(Nc3ccc(F)c(F)c3)C2)n1 (stereo unspecified),7.1µM*,-1%,-9,-14%,i
Cc1ccc(-n2cc(CN3CCNC(=O)CC3)c(-c3cccc(C)c3)n2)cc1,-20%,-16%,-100*,?,?
Cc1[nH]nc2c1C(C(C)C)C(C#N)=C(N)O2 (stereo unspecified),-33%,-6%,-87*,-6%,i
O=S(=O)(Nc1c(Br)cc(Br)c2cccnc12)C1CCCCC1,-4%,·,·,-12%,·
Cc1ccc(N2CCN(C(=S)c3ccc(-c4cccc([N+](=O)[O-])c4)o3)CC2)cc1,-20%,·,0,-36%,i
COc1ccc(S(=O)(=O)NCCS(=O)(=O)N2CCN(c3ccccc3F)CC2)cc1,-23%,·,·,?,·
O=C(Nc1csc([N+](=O)[O-])c1)Nc1c(Cl)cccc1Cl,-19%,·,-10,-18%,i
COc1cc(NC(=O)c2ccnc(N)c2)cc(C(=O)Nc2cccc(C(F)(F)F)c2)c1,1%,-11%,-19,3%,i
Cc1cccc(N2CCN(C(=O)CS(=O)(=O)Cc3nc(-c4ccccc4C)oc3C)CC2C)c1 (stereo unspecified),-34%,?,·,11µM*,i
O=C(c1ccc(N2CCC(NCCCn3ncc4ccccc43)CC2)cc1)N1CCc2ccccc2C1,·,·,·,·,i
Cc1nc(NC(=O)CCl)sc1C(=O)N(C)C,-30%,·,-81*,-17%,i
CN1CCN(C(=O)c2cc3nc(-c4ccccc4)cc(-c4ccccc4)n3n2)CC1,-9%,-13%,?,10%,i
COc1ccc(CN2CCC(N(CCc3ccccc3)Cc3ccccc3)CC2)c(OC)c1,-49%,?,-94*,?,?
COc1cc2c(cc1OC)CN(C(=O)COc1ccccc1C#N)CC2,-41%,-35%,-74*,?,?
CCOC(=O)c1c(C)sc2c1N(C(=O)CN(CC)CC)c1ccccc1S2,-36%,-10%,-11,-7%,?
O=C(CSc1ccc(Cl)cc1)Nc1cccc(NC(=O)c2ccco2)c1,0%,?,-66*,0%,i
